For assay [1], the target named is Thyrotropin receptor (Homo sapiens) (UniProt P16473). The experiment in a line: qHTS assay to identify small molecule agonists of the thyroid stimulating hormone receptor (TSHR) signaling pathway (AID 1224843; calls by dose curve; note: nearly all actives have a fitted effect of over 45% in size; note: potency is the fitted concentration of half-maximal effect). An outline of the steps:
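TSHR-expressing HEK293 cells (800 per well) were exposed to compounds for 30 min at room temperature. cAMP was then detected by HTRF competition with cAMP-d2 and anti-cAMP cryptate, read after 1 h at room temperature. Fifteen concentrations, triplicate.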

A short description of assay [2]: qHTS assay to identify small molecule agonists of the hypoxia (HIF-1) signaling pathway - cell viability counter screen (AID 1224844; calls by dose curve; note: nearly all actives have a fitted effect of over 50% in size). The essentials: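 Cells (HRE-bla ME-180, 2,000 per well) sat 5 hrs at 37C, got compound for 17 hrs, were read for CCF4-AM FRET, and were finally lysed with CellTiter-Glo for a 30 min room-temperature luminescence read.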
Assay [3] in a line: qHTS assay to identify small molecule agonists of the hypoxia (HIF-1) signaling pathway (AID 1224846; active = well fitted activation curve with a large enough effect in the signal ratio in the repeat runs, not every such curve was filed as active; the % refers to the signal ratio). The essentials:
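A low-serum medium (0.5% dialyzed FBS) holding 2,000 HRE-bla ME-180 cells per well is preincubated for 5 hrs, dosed with compounds by pintool, and kept a further 17 hrs at 37C, 5% CO2 before CCF4-AM FRET detection of beta-lactamase.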

The nature of assay [4]: qHTS assay to identify small molecule antagonists of the estrogen related receptor (ERR) signaling pathway from Tox21 library (AID 1224848). Note: nearly all actives have a fitted effect of over 50% in size. Note: potency is the fitted concentration of half-maximal effect. The essentials: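 Cells: ERR line, 2,000/well; 6 h preincubation 37 C/5% CO2. Cpd in DMSO via pin tool; 18 h, 37 C. ONE-Glo, 30 min RT, luminescence.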
The nature of assay [5]: qHTS assay to identify small molecule agonists of the estrogen related receptor (ERR) signaling pathway from Tox21 library (AID 1224849; calls by dose curve; note: nearly all actives have a fitted effect of over 15% in size). The settings on record: ERR reporter cell line, ONE-Glo luciferase, 18 h; at 92.4 µM (top of the series) unless noted. The essentials: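 Screening used an NTP-provided ERR luciferase cell line. Compounds in DMSO were added 6 h after seeding and left 18 h at 37 C before a 30 min ONE-Glo step and luminescence reading.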

A short description of assay [6]: qHTS RealTime-Glo MT Cell Viability Assay in HepG2 cells - 24 hour (AID 1224867). Note: nearly all actives have a fitted effect of over 50% in size. Note: potency is the fitted concentration of half-maximal effect. An outline of the steps: (§1)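 Luminescence read-out: viable HepG2 cells reduce a prosubstrate to a NanoLuc substrate, giving a signal proportional to live cell number. Reads taken at 0, 8, 16, 24, 32 and 40 h of compound exposure at 37 C.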
The nature of assay [7]: qHTS RealTime-Glo MT Cell Viability Assay in HEK293 cells - 32 hour (AID 1224868). Note: nearly all actives have a fitted effect of over 50% in size. Note: potency is the fitted concentration of half-maximal effect. An outline of the steps:
(§2)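 Nonlytic real-time viability readout: viable cells convert prosubstrate to NanoLuc substrate, giving luminescence proportional to live cell number. HEK293, 600 cells/well, compound added after 5 h, continuous culture at 37 C.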

The nature of assay [8]: A CellTox Green Cytotoxicity Assay to monitor cytotoxicity in HEK293 cells - 0 hour (AID 1224869). Note: nearly all actives have a fitted effect of over 50% in size. An outline of the steps: (§3)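 Fluorescence intensity, read at 0, 8, 16, 24, 32 and 40 h of compound treatment, reflected dye binding to DNA of dead HEK293 cells; compounds (23 nL, DMSO) were added 5 h after plating cells with reagent.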
The nature of assay [9]: qHTS RealTime-Glo MT Cell Viability Assay in HepG2 cells - 40 hour (AID 1224870). Note: nearly all actives have a fitted effect of over 50% in size. Note: potency is the fitted concentration of half-maximal effect. The essentials: (§4)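 HepG2 cells mixed with RealTime-Glo MT reagents (NanoLuc plus cell-permeant prosubstrate) were seeded at 600 cells/well, incubated 5 h at 37 C/5% CO2, then pinned with compounds in DMSO; nonlytic luminescence tracked viability during 40 h treatment.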
Assay [10] in a line: A CellTox Green Cytotoxicity Assay to monitor cytotoxicity in HEK293 cells - 40 hour (AID 1224871). Note: nearly all actives have a fitted effect of over 45% in size. An outline of the steps:
as §3

Assay [11] in a line: qHTS RealTime-Glo MT Cell Viability Assay in HEK293 cells - 16 hour (AID 1224872). The essentials:
as §2

A short description of assay [12]: qHTS RealTime-Glo MT Cell Viability Assay in HEK293 cells - 40 hour (AID 1224874). Note: nearly all actives have a fitted effect of over 50% in size. Note: potency is the fitted concentration of half-maximal effect. The following applies: RealTime-Glo luminescence; max response: stronger effect = lower value. The essentials: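 Viable HEK293 cells reduce a cell-permeant prosubstrate; the product diffuses out and is consumed by NanoLuc in the medium to give light. Compounds went in after a 5 h incubation and plates were read over the treatment course.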

A short description of assay [13]: A CellTox Green Cytotoxicity Assay to monitor cytotoxicity in HepG2 cells - 16 hour (AID 1224876). Note: nearly all actives have a fitted effect of over 45% in size. The essentials: (§5)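 Using 1536-well format, dye-containing HepG2 suspension was seeded, allowed 5 h at 37 C/5% CO2, dosed by pintool with compounds, positive and negative controls, and imaged for fluorescence across 40 h.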
Assay [14] is described as follows: qHTS RealTime-Glo MT Cell Viability Assay in HepG2 cells - 32 hour (AID 1224877). Note: nearly all actives have a fitted effect of over 55% in size. Note: potency is the fitted concentration of half-maximal effect. An outline of the steps: as §1
Assay [15] can be described thus: A CellTox Green Cytotoxicity Assay to monitor cytotoxicity in HepG2 cells - 24 hour (AID 1224878). Note: nearly all actives have a fitted effect of over 45% in size. An outline of the steps: as §5
Assay [16] in a line: A CellTox Green Cytotoxicity Assay to monitor cytotoxicity in HepG2 cells - 40 hour (AID 1224879). Note: nearly all actives have a fitted effect of over 40% in size. Note: potency is the fitted concentration of half-maximal effect. An outline of the steps: as §5
Assay [17] can be described thus: qHTS assay to identify small molecule agonists of H2AX - cell viability counter screen (AID 1224847; calls by dose curve; note: top concentration of the series differs between compounds; nearly all actives have a fitted effect of over 30% in size). An outline of the steps: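 CHO-K1 cells plated overnight at 37C, then exposed 3 h at 37C to compounds at 15 concentrations (0.76% DMSO final). Viability by CellTiter-Glo luminescence after 30 min at room temperature.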
The nature of assay [18]: qHTS RealTime-Glo MT Cell Viability Assay in HepG2 cells - 8 hour (AID 1224873). Note: nearly all actives have a fitted effect of over 55% in size. The essentials: as §4
Assay [19] is described as follows: A CellTox Green Cytotoxicity Assay to monitor cytotoxicity in HEK293 cells - 24 hour (AID 1224875). Note: nearly all actives have a fitted effect of over 45% in size. An outline of the steps: as §3
The nature of assay [20]: qHTS assay to identify small molecule agonists of H2AX (AID 1224845; active = well fitted activation curve with a large enough effect in the signal ratio in the repeat runs, not every such curve was filed as active; the % refers to the signal ratio). The essentials:
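Wild-type CHO-K1 cells plated overnight, then exposed 3 hr at 37C to compounds at 15 concentrations (0.76% DMSO). Lysed, then HTRF anti-pH2AX(S139)-cryptate/anti-H2AX-d2 detection after 24 hr at room temperature; emissions 665 and 620 nm.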

The results in this text go back to PubChem BioAssay (Tox21).

Molecules are shown by their SMILES. Values without a mark were called inactive. Records with an inconclusive call do not appear. Calls of active or inactive are those of the source. Unless noted, calls come from the whole dose curve; as a rule, active = well fitted curve in the direction sought with a large enough effect in the repeat runs; inconclusive = weak or mixed curves; inactive = no such curve, though single readings can be large; an effect the other way counts as inactive or inconclusive.
% is set by controls: 0 for no effect and ±100 for the full control effect.

Sequence of Thyrotropin receptor (Homo sapiens) (P16473 whole entry, looked up): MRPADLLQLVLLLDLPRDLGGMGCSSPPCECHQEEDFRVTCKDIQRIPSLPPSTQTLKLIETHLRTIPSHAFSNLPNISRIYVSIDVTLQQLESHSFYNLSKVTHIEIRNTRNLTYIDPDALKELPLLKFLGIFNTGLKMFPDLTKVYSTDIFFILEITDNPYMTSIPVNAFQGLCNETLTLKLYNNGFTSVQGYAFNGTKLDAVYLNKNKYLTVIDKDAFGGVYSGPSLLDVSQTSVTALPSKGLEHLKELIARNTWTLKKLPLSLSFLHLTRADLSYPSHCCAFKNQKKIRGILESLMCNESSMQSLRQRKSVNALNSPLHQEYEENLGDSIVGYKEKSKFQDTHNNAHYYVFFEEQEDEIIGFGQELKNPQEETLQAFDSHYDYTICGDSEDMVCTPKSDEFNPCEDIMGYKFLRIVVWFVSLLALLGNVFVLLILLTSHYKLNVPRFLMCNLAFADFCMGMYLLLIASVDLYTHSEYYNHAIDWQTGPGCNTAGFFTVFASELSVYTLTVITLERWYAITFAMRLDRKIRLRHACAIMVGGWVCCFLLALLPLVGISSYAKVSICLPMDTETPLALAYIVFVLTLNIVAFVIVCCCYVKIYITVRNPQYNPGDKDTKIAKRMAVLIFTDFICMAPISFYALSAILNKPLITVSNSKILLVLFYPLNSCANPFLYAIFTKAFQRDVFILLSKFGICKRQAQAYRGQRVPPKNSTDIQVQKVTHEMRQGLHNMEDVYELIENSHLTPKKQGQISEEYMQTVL

`Nc1ccc(Cl)cc1[N+](=O)[O-]`: the Potency entry in [1], in assay [2], in assay [4], in [6], in assay [7] and in [8] was “inactive” throughout. Further, the Potency result in assay [9], in assay [10], in assay [11], in assay [13], in assay [14] and in assay [15] was “inactive” each time. Further, the Potency result in assay [16] was “inactive”. Besides, in [3], the call was inactive. In assay [5], the activity change, positive = activation is -0.746%. Also, the max response in assay [12] is 2.66%.

With `CN1Cc2cc(C(=O)N3CCC(C4CCNCC4)CC3)ccc2N[C@@H](CC(=O)O)C1=O`, the Potency entry in [1], in assay [2], in assay [17], in [4], in [6] and in [7] was “inactive” in each case. Besides, the Potency entry in assay [8], in [9], in assay [10], in [11], in [18] and in [13] was “inactive” throughout. Moreover, the Potency entry in assay [14], in [15] and in assay [16] was “inactive” throughout. The molecule was called inactive in assay [3]. In addition, the max response in assay [12] was 0.441%.

Consider `CCOC(=O)N1CCC(n2c(=O)[nH]c3cc(Cl)ccc32)CC1`, for which the Potency result in [1], in assay [2], in assay [6], in assay [8], in [9] and in assay [10] was “inactive” in each case. Moreover, the Potency entry in [18], in assay [19], in assay [13], in [14], in assay [15] and in [16] was “inactive” each time. Moreover, in assay [3], the molecule was called inactive.

For the molecule `O=C(O)C(Cc1cc(I)c(O)c(I)c1)c1ccccc1` (centres undefined), the Potency result in assay [1], in [2], in assay [17], in [6], in [8] and in assay [9] was “inactive” each time. The Potency entry in [10], in [11], in [19], in assay [13], in [14] and in [15] was “inactive” each time. Also, the Potency result in assay [16] was “inactive”. Moreover, the max response in assay [12] was 0.775%.

Take `O=C(N[C@@H](c1ccccc1)[C@@H]1CCCCN1)c1cccc(C(F)(F)F)c1Cl`: the Potency entry in [1], in assay [2], in assay [8] and in assay [18] was “inactive” in each case. The molecule was called inactive in [3]. Further, the Potency was 30.6 µM (active) in [4]; 43.6 µM (active) in assay [6]; 24.5 µM (active) in [7]; 43.6 µM (active) in assay [9]; 24.5 µM (active) in assay [12]; 43.6 µM (active) in assay [14]. Further, in assay [16], the Potency was 34.7 µM (active). In addition, the activity change, positive = activation in assay [5] was -38.1%.

For `Oc1cc(O)c(Cl)cc1Cl`, the Potency result in assay [1], in assay [2], in assay [17], in assay [4], in assay [6] and in assay [8] was “inactive” each time. The Potency entry in assay [9], in assay [10], in assay [11], in assay [18], in [19] and in assay [13] was “inactive” in each case. In addition, the Potency entry in assay [14], in assay [15] and in assay [16] was “inactive” each time. Further, the outcome in assay [3] was inactive. In addition, in assay [12], the max response is 17.2%.

`CC1CC(=O)NN=C1c1ccc(NCC(C)(C)NCC(O)COc2cc(Cl)ccc2C#N)cc1` (centres undefined): the Potency in assay [1] is 1.19 µM (active). The Potency entry in assay [20], in assay [17], in assay [6], in [9], in assay [10] and in assay [18] was “inactive” throughout. The Potency result in assay [19], in [13], in assay [14], in [15] and in assay [16] was “inactive” in each case. Moreover, the result in [3] was inactive. In assay [5], the activity change, positive = activation was -15% [at 42.5 µM].

As to `O=C(CCCCCCCCC#CI)Oc1ccccc1`, the Potency result in assay [1], in assay [2], in assay [17], in [8], in [10] and in assay [11] was “inactive” each time. The Potency entry in [19], in [13], in [15] and in assay [16] was “inactive” in each case. Further, the call in [3] was inactive. The Potency is 6.01 µM (active) in assay [6], 2.39 µM (active) in assay [9], 5.35 µM (active) in [12] and 4.77 µM (active) in assay [14].
